Measured values from PubChem BioAssay AID1441 (NMMLSC, 2008).
The campaign covered roughly 220,000 compounds. About 830 (0.38%) were called active. The rule behind the calls is not given here. Only a selection was taken, and actives are over-represented in it overall.

Each molecule was assayed against Regulator of G-protein signaling 16 (Homo sapiens) + Guanine nucleotide-binding protein G(o) subunit alpha (Homo sapiens) (UniProt O15492+P09471) (assay: modulators of RGS16 binding to Galphao, primary screen, biochemical, human proteins, multiplexed bead flow cytometry (AID 1441;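 note: Galphao activated by GDP with aluminum fluoride before binding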)). Conditions: bead-based flow cytometry RGS16-Galphao binding, fluorescence; at 10 µM; actives lie on both sides.
Chain of Regulator of G-protein signaling 16 (Homo sapiens) + Guanine nucleotide-binding protein G(o) subunit alpha (Homo sapiens) (O15492 whole entry, looked up): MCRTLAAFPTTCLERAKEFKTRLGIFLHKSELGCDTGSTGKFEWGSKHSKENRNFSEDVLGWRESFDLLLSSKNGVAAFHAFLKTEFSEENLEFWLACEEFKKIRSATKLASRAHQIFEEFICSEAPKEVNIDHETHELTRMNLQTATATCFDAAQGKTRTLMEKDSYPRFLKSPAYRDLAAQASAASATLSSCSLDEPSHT
Chain of Regulator of G-protein signaling 16 (Homo sapiens) + Guanine nucleotide-binding protein G(o) subunit alpha (Homo sapiens) (P09471 whole entry, looked up): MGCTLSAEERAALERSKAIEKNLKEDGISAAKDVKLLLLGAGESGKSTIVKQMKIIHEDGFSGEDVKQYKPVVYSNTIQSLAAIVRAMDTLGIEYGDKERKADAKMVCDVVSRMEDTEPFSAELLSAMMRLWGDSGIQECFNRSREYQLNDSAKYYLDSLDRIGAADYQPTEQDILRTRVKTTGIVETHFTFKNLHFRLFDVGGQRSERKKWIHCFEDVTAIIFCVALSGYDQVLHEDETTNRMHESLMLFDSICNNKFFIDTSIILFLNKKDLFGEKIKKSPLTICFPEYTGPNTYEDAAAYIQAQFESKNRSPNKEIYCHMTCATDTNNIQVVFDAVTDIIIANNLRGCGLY

With `O=S(=O)(c1ccccc1)N1CN(Cc2ccc(F)cc2)c2nc3ccccc3nc21` as the molecule, how does the binding response (% of control) read?
The binding response (% of control) was 100% (inactive).

How did the binding response (% of control) turn out when `COc1ccc(NC(=O)Cn2c(=O)n(Cc3ccco3)c(=O)c3ccccc32)cc1` was run?
The binding response (% of control) was 101% (inactive).

With `COc1ccc(-c2ccc(CNCCCN3CCOCC3)o2)cc1Cl` as the molecule, how does the binding response (% of control) read?
Its binding response (% of control) is 98.4% (inactive).

For `O=C(OCC(=O)N1CCN(C(=O)c2ccco2)CC1)c1ccccc1Cc1ccccc1`, which binding response (% of control) is on record?
Its binding response (% of control) is 82.8% (inactive).

With `COc1cccc(C(=O)NCCSc2ccc(Br)cc2)c1` as the molecule, how does the binding response (% of control) read?
Its binding response (% of control) is 11.1% (active).

`CC(=O)c1ccc(NC(=S)NC(=O)CC(C)C)cc1` was tested. Which binding response (% of control) did it give?
Its binding response (% of control) is 21.8% (active).

`CCN(CC)S(=O)(=O)c1cccc(-c2n[nH]c(=S)n2/N=C/c2ccc(C(=O)OC)cc2)c1` was tested. Which binding response (% of control) did it give?
The binding response (% of control) was 334% [activator] (active).

With `COC(=O)c1ccccc1NC(=S)NC(=O)c1ccccc1F` as the molecule, how does the binding response (% of control) read?
Its binding response (% of control) is 101% (inactive).

Which binding response (% of control) does the source give for `NC(=O)Cc1ccc2sc(-c3ccccc3)nc2c1` here?
Its binding response (% of control) is 23.6% (active).

`CN1CCN(c2ccc(CNS(=O)(=O)c3cccc(F)c3)cc2)CC1` was tested. Which binding response (% of control) did it give?
The binding response (% of control) was 104% (inactive).

With `COc1ccc(OC)c(-n2c(-c3ccn[nH]3)n[nH]c2=S)c1` as the molecule, how does the binding response (% of control) read?
Its binding response (% of control) is 102% (inactive).

With `Cc1cccc(NC(=O)c2nc[nH]c2C(=O)NCC(=O)OCc2ccccc2)c1` as the molecule, how does the binding response (% of control) read?
The binding response (% of control) was 110% (inactive).

`O=C(Nc1ccc(S(=O)(=O)Nc2nccs2)cc1)c1cc(=O)[nH]c2ccccc12` was tested. Which binding response (% of control) did it give?
The binding response (% of control) was 100% (inactive).

How did the binding response (% of control) turn out when `COC(=O)C(C(=O)Nc1cccc(C)n1)C1CCCCCC1` (stereo unspecified) was run?
The binding response (% of control) was 103% (inactive).

`O=c1[nH]c2ccccc2s1` was tested. Which binding response (% of control) did it give?
Its binding response (% of control) is 23% (active).

Which binding response (% of control) does the source give for `Cc1cs/c(=N\N=C\c2ccc(O)cc2)n1Cc1ccco1` here?
Its binding response (% of control) is 104% (inactive).

`O=C(COc1ccc(Cl)cc1)N1CCN(c2cccc(C(F)(F)F)c2)CC1` was tested. Which binding response (% of control) did it give?
Its binding response (% of control) is 107% (inactive).

Which binding response (% of control) does the source give for `CCOc1cc(CNCc2ccccn2)ccc1OCC(=O)NC(C)(C)C` here?
Its binding response (% of control) is 103% (inactive).

Which binding response (% of control) does the source give for `O=C(Nc1cccc(-c2nc3ccccc3[nH]2)c1)c1ccc(C(=O)Nc2cccc(-c3nc4ccccc4[nH]3)c2)cc1` here?
Its binding response (% of control) is 219% [activator] (active).

`COc1ccc(C(CC(=O)N2CCN(c3ccccc3)CC2)c2c(O)cc(OC)cc2OC)cc1` (stereo unspecified) was tested. Which binding response (% of control) did it give?
Its binding response (% of control) is 99.5% (inactive).

For `CC(C)CC(=O)Nc1cc(C(F)(F)F)ccc1N1CCOCC1`, which binding response (% of control) is on record?
The binding response (% of control) was 101% (inactive).

How did the binding response (% of control) turn out when `COc1ccc(C(=O)C[n+]2ccc(N)c(C)c2C)cc1` was run?
The binding response (% of control) was 99.8% (inactive).

For `CC(C)(C)NC(=O)c1cccc(NC(=O)Cc2ccc(Br)cc2)c1`, which binding response (% of control) is on record?
Its binding response (% of control) is -3.28% (active).

Which binding response (% of control) does the source give for `Cc1cc(OCCN2CCCC2)cc(C(C)C)c1` here?
The binding response (% of control) was 93.3% (inactive).

How did the binding response (% of control) turn out when `CCCc1cc(=S)n2c([nH]c3ccccc32)c1C#N` was run?
The binding response (% of control) was 97.3% (inactive).

How did the binding response (% of control) turn out when `CNC(=S)NNC(=O)c1cccn(Cc2ccccc2)c1=O` was run?
The binding response (% of control) was 100% (inactive).

How did the binding response (% of control) turn out when `COc1cc2[nH]c(=S)n(Cc3ccc(F)cc3)c(=O)c2cc1OC` was run?
The binding response (% of control) was 76.9% (inactive).

How did the binding response (% of control) turn out when `COc1ccc(/C=N/n2nnnc2N)cc1OC` was run?
The binding response (% of control) was 125% (inactive).

How did the binding response (% of control) turn out when `COCCCN1C(=O)C(=O)/C(=C(/O)c2ccc3c(c2)CC(C)O3)C1c1cccnc1` (stereo unspecified) was run?
Its binding response (% of control) is 68.3% (inactive).

`CCOC(=O)CSc1nc(C)c(Oc2ccc(Cl)cc2Cl)c(=O)[nH]1` was tested. Which binding response (% of control) did it give?
The binding response (% of control) was 101% (inactive).

How did the binding response (% of control) turn out when `CC1CCN(Cc2nc(-c3ccc(Cl)cc3)no2)CC1` was run?
Its binding response (% of control) is 108% (inactive).
